Experimental data from PubChem BioAssay AID602393 (Broad Institute, 2012).
Screen size: about 350,000 compounds; about 7,000 (2%) were called active. Many of the other results were omitted from the sample, so actives are more common in it than they were. A number with no mark means an inactive call. Cut-off read from the data, not from the text of the source: active = activation above about 40%; inconclusive = no clear call, values can overlap the other calls; inactive = below that.

test: raisers of Bmi1 knock-in reporter signal – mouse ES cells, Bmi1 luciferase knock-in, single point, esBAF inhibitor project, primary screen (AID 602393); details: 24 h, at 12.5 µM, stronger effect = higher value, 100% = twice the neutral-well signal;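 note: 0% = median of the plate's neutral control wells and 100% = double that signal; a rise in the Bmi1 reporter signal indicates esBAF inhibition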

| SMILES | reporter increase |
| --- | --- |
| CCc1nnc(SCc2cccc(F)c2)nc1CC | -1.92% |
| CC(=O)c1c(C)[nH]c(C(=O)COC(=O)CCOc2ccc(C)cc2)c1C | -8.22% |
| CC(C)C#Cc1cnc2c(c1)C(=O)N([C@@H](C)CO)C[C@@H](C)[C@@H](CN(C)C(=O)c1cccc(F)c1)O2 | 4.18% |
| CC(=O)Nc1ccc(NC(=O)CN2CCCC(C)C2)c(Cl)c1 (stereo not given) | 49.7% (active) |
| C[C@@H]1CN([C@@H](C)CO)C(=O)c2cc(C#CCN(C)C)cnc2O[C@@H]1CN(C)Cc1ccccn1 | -9.33% |
| O=C(c1cc(COc2c(F)cccc2F)on1)N1CCSCC1 | 53.1% (active) |
| C[C@@H]1CN([C@@H](C)CO)S(=O)(=O)c2ccc(C#Cc3ccccc3)cc2O[C@@H]1CN(C)C(=O)C1CC1 | -5.48% |
| O=C(Cc1ccccc1)N/N=C/c1ccc(Cl)cc1Cl | 3% |
| CCN1C(=O)/C(=C2\SC(N3CCCCC3)=NC2=O)c2ccccc21 | 65% (active) |
| Cc1cccc(S(=O)(=O)N[C@H]2CC[C@@H](CCNS(=O)(=O)c3ccccc3F)O[C@H]2CO)c1 | -0.839% |
| CO[C@@H]1CN(C)C(=O)c2cc(NS(=O)(=O)CC(F)(F)F)ccc2OC[C@H](C)N(Cc2ccccn2)C[C@@H]1C | 0.135% |
| O=C(C[C@H]1C=C[C@@H](NC(=O)CC2CC2)[C@H](CO)O1)NCc1ccc(-c2ccccc2)cc1 | 1.19% |
| O=C(CCN1CCCCC1)N[C@@H]1C=C[C@@H](CC(=O)N2CCC(Cc3ccccc3)CC2)O[C@H]1CO | 9.59% |
| CC(C)NC(=O)N(C)C[C@@H]1Oc2cc(C#C[C@H](C)O)ccc2S(=O)(=O)N([C@@H](C)CO)C[C@H]1C | 0.093% |
| C[C@@H]1CCCCO[C@H](CN(C)S(=O)(=O)c2ccccc2)[C@H](C)CN([C@@H](C)CO)C(=O)c2cc(N(C)C)ccc2O1 | -0.863% |
| Cc1ccc(CN(C)C[C@H]2OCc3cn(nn3)CCCC(=O)N([C@@H](C)CO)C[C@H]2C)cc1 | 3.63% |
| Cn1cnc(S(=O)(=O)N2C[C@H](O)COC[C@@H]3O[C@H](CC(=O)NC4Cc5ccccc5C4)CC[C@H]32)c1 | 1.23% |
| O=C(C[C@H]1C=C[C@H](NC(=O)Cc2ccccn2)[C@@H](CO)O1)NCCc1ccccc1 | -5.91% |
| O=C(C[C@H]1CC[C@H]2[C@@H](COC[C@@H](O)CN2C(=O)c2ccc3c(c2)OCO3)O1)NC1Cc2ccccc2C1 | -0.266% |
| CO[C@H]1CN(C)C(=O)c2ccc(NC(=O)c3cccc(Oc4ccccc4)c3)cc2OC[C@@H](C)NC[C@H]1C | -1.39% |
| CCS(=O)(=O)Nc1ccc2c(c1)C(=O)N(C)[C@@H]1CC[C@H](CC(=O)N3CCCCC3)O[C@@H]1CO2 | -2.06% |
| CC(=O)N1[C@H](CO)[C@H](c2ccc(-c3ccccc3)cc2)[C@H]1CNC(=O)C1CC1 | 2.48% |
| CCOC(=O)CN1C(=O)C(=O)c2cc(C)ccc21 | -5.46% |
| CC(=O)Nc1cccc(-c2cnc3ccccc3n2)c1 | 72.3% (active) |
| COc1ccc(NC(=O)Nc2ccc3c(c2)[C@H]2C[C@H](CC(=O)NC4CCCC4)O[C@H](CO)[C@H]2O3)cc1 | 2.4% |
| CC(C)NC(=O)N(C)C[C@H]1Oc2ccc(NC(=O)CCC(F)(F)F)cc2CC(=O)N([C@@H](C)CO)C[C@@H]1C | -3.69% |
| COc1ccc(N=C(C)c2sc3ccccc3c2O)cc1 | 50.4% (active) |

| SMILES | reporter increase |
| --- | --- |
| O=C1N=C(N2CCc3ccccc3C2)S/C1=C\c1ccc(O)cc1 | -1.11% |
| O=C(O)CC1=C(Nc2ccccc2)C(=O)N(c2ccccc2)C1c1ccc(Cl)cc1 (stereo not given) | 49.1% (active) |
| COc1ccc(CNC(=O)C[C@H]2C[C@H]3c4cc(NS(C)(=O)=O)ccc4O[C@H]3[C@@H](CO)O2)cc1 | -3.21% |
| CC(C)NC(=O)Nc1ccc2c(c1)C(=O)N(C)[C@@H]1CC[C@H](CC(=O)NCC3CCCCC3)O[C@@H]1CO2 | 7.05% |
| COc1ccc(NC(=O)Nc2ccc3c(c2)C(=O)N([C@H](C)CO)C[C@H](C)[C@@H](CN(C)C(=O)Nc2ccc(OC)cc2)OCCCC[C@H](C)O3)cc1 | 3.33% |
| COc1ccc(-c2nnc(SCC(=O)c3cccs3)o2)c(OC)c1 | 78.8% (active) |
| C[C@H]1CN([C@@H](C)CO)C(=O)c2cc(Br)cnc2O[C@@H]1CN(C)C(=O)c1ccccc1 | -3.42% |
| COc1ccc(/C=N/Nc2ccccc2C(=O)O)cc1 | -28.7% |
| CCc1cccc(NC(=O)COC(=O)c2cc(=O)c3ccccc3o2)c1 | 8.66% |
| CS(=O)(=O)Nc1ccc2c(c1)[C@@H]1C[C@H](CC(=O)NCc3cc(F)ccc3F)O[C@@H](CO)[C@@H]1O2 | 1.97% |
| CCOC(=O)c1cc(-c2sc(NC(=O)c3ccccc3)nc2C)n(Cc2ccccc2)n1 | 56% (active) |
| COCC(=O)NC[C@@H]1[C@@H](c2ccc(C3=CCCC3)cc2)[C@@H](CO)N1C(C)=O | 2.64% |
| O=C(Nc1cccnc1Cl)c1cc(-c2ccccc2O)on1 | 65% (active) |
| C=CCn1c(SCn2nnc3ccccc3c2=O)nnc1-c1ccc(Cl)cc1 | -8.46% |
| COCC(=O)N[C@@H]1C=C[C@@H](CC(=O)N2CCCCC2)O[C@@H]1CO | 0.0415% |
| CCC(=O)N1C[C@@H](C)[C@H](OC)CN(C)C(=O)c2ccc(NC(=O)Nc3ccccc3)cc2OC[C@@H]1C | -0.74% |
| CN(C)CC(=O)Nc1ccc2c(c1)[C@H]1C[C@@H](CC(=O)NCc3ccc(-c4ccccc4)cc3)O[C@H](CO)[C@H]1O2 | 4.03% |
| O=C(C[C@H]1CC[C@@H](NC(=O)Cc2cccnc2)[C@H](CO)O1)Nc1ccc(-c2ccccc2)cc1 | -2.77% |
| O=C(Cc1ccccn1)N[C@H]1CC[C@H](CCNS(=O)(=O)c2cccc(F)c2)O[C@@H]1CO | 0.895% |
| CC(OC(=O)CN1C(=O)c2ccccc2C1=O)C(=O)c1ccccc1 (stereo not given) | -0.946% |
| C[C@H](CO)N1C[C@H](C)[C@@H](CN(C)C(=O)C2CCC2)Oc2cc(C3=CCCCC3)ccc2S1(=O)=O | 0.47% |
| Cc1csc(NC(=O)Nc2ccccc2[N+](=O)[O-])n1 | 60.4% (active) |
| CCOC(=O)c1ccccc1CN1C(=O)c2ccccc2S1(=O)=O | 0.163% |
| COc1ccccc1C(=O)Nc1ccc2c(c1)C(=O)N(C)C[C@@H](OC)[C@@H](C)CN(CC1CC1)[C@@H](C)CO2 | 2.64% |
| Cc1nonc1C1CCCN1C(=O)c1cc(COc2cccc(C(F)(F)F)c2)on1 (stereo not given) | -1.7% |
| Cc1csc(NC(=O)C2CCN(S(=O)(=O)c3ccccc3)CC2)n1 | -5.46% |
| O=C(OCc1nnc(-c2ccccc2)o1)c1cc(=O)[nH]c2ccccc12 | -2.08% |

| SMILES | reporter increase |
| --- | --- |
| COC(=O)c1ccc(CSc2nc3cc(Cl)ccc3o2)cc1 | -4.19% |
| COCCCNC(=O)COc1cc(C)c(Cl)c(C)c1 | 4.32% |
| CCc1cc2c(=O)c(-c3nc4ccccc4n3C)c(CCCC(=O)O)oc2cc1OC(=O)C(C)(C)C | 6.89% |
| C[C@@H]1CN([C@@H](C)CO)C(=O)Cc2cc(NS(=O)(=O)c3cccs3)ccc2O[C@H]1CN(C)S(=O)(=O)c1ccc(F)cc1 | -3.47% |
| COc1cc(/C=C(\C#N)c2nc3ccccc3[nH]2)ccc1O | 54.9% (active) |
| CCNC(=O)C[C@@H]1CC[C@H]2[C@@H](COC[C@@H](O)CN2C(=O)c2cc(Cl)cc(Cl)c2)O1 | -3.54% |
| O=C(N/N=C/c1cccc(Br)c1)c1ccc(N2CCCC2=O)cc1 | 7.79% |
| O=C(Nc1nnc(C2CC2)s1)C1=NN(C2CCS(=O)(=O)C2)C(=O)CC1 (stereo not given) | 4.96% |
| COc1ccccc1-c1cnc2c(c1)C(=O)N([C@H](C)CO)C[C@H](C)[C@@H](CN(C)C(=O)CC1CC1)O2 | -6.49% |
| O=C(Cc1cccs1)N1CCCC(c2nc(-c3ccc(S(=O)(=O)N4CCCC4)cc3)no2)C1 (stereo not given) | -3.86% |
| COc1ccc(CNC(=O)COc2ccccc2C(=O)c2cnn(-c3ccccc3)c2)cc1OC | 75.1% (active) |
| CC1CCN(c2ccc(-c3ccc(NC(=O)c4ccco4)cc3)nn2)CC1 | 55.6% (active) |
| Cc1cc(C)c(C)c(S(=O)(=O)N2CCN(C(=O)c3ccc4c(=O)n5c(nc4c3)CCC5)CC2)c1C | -1.07% |
| COc1cccc(OC)c1OCCN1CCN(C(=O)c2ccco2)CC1 | -3.54% |
| CC(C)C(C)NC(=O)COc1ncnc2ccccc12 (stereo not given) | -6.72% |
| O=C(NCC[C@@H]1CC[C@H](NS(=O)(=O)c2cccc(F)c2)[C@H](CO)O1)c1cnccn1 | -3.13% |
| O=c1oc(-c2ccco2)nc2sc3c(c12)CCCCC3 | 57.3% (active) |
| CO[C@@H]1CN(C)C(=O)c2cc(NC(=O)C3CCCC3)ccc2OC[C@@H](C)N(Cc2ccc(F)cc2)C[C@H]1C | 8.36% |
| CCc1cc(C(=O)Nc2nnc(C3CC3)s2)sc1C | 53.3% (active) |
| C[C@H]1CN([C@@H](C)CO)C(=O)c2cc(Br)cnc2O[C@H]1CN(C)Cc1cccc(F)c1 | -3.97% |
| Cn1c(SCc2nc3ccccc3s2)nnc1-c1ccc2c(c1)OCO2 | 66.4% (active) |
| COc1ccc2nc(SCC(=O)Nc3c(C)cc(C)cc3C)[nH]c2c1 | -3.13% |
| CCn1ccnc1CN(C)C(=O)c1cc(COc2ccc(Cl)cc2OC)on1 | 1.62% |
| COc1ccc(S(=O)(=O)Nc2cccc3c2O[C@@H](CN(C)C(=O)NC(C)C)[C@H](C)CN([C@@H](C)CO)C3=O)cc1 | -7.18% |
| COc1ccc(CCNC(=O)c2c(C)nn(-c3ccccc3)c2Cl)cc1 | -5.69% |
| CCOC(=O)c1oc2ccccc2c1NC(=O)c1cccs1 | -0.529% |
